Source: PubChem BioAssay
In the library only some 1.5% were active in any assay of this set; here they are far more common.
Cardiac RTF inh = cardiac RTF calcium desensitization. inhibition, % at 7.15 µM. 0.12% of 340,000 active. P19429+P45379. IANBD-labeled cardiac RTF, Ca2+ fluorescence. AID 493244;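 active means inhibition above the mean inhibition of all tested compounds plus 3 SD, cut at about 17% in these data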;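 further: assay run at fixed EC70 calcium of 1.6 mM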
CRFR2-BP ag = CRF-BP/CRF-R2 complex agonism; 0.46% of 350,000 active; HEK293 CRF-R2/CRF-BP, calcium dye fluorescence (FLIPR); percent of saturating CRF peptide response; activation, % at 13.2 µM; AID 588473;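 active means activation of at least 50%, plus an integration ratio under a set limit after plate pattern correction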
IDE act = IDE (human) activation, cell-based; activation, % at 5.96 µM; AID 493087; 0.073% of 340,000 active; HEK cells, FAbeta-B cleavage, fluorescence polarization; 0% vehicle, 100% cell-free pure enzyme wells; P14735;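 active means activation above the mean of all tested compounds plus 3 SD, set per screening campaign, cut at about 17% in these data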
Target sequence (P14735 whole entry, looked up): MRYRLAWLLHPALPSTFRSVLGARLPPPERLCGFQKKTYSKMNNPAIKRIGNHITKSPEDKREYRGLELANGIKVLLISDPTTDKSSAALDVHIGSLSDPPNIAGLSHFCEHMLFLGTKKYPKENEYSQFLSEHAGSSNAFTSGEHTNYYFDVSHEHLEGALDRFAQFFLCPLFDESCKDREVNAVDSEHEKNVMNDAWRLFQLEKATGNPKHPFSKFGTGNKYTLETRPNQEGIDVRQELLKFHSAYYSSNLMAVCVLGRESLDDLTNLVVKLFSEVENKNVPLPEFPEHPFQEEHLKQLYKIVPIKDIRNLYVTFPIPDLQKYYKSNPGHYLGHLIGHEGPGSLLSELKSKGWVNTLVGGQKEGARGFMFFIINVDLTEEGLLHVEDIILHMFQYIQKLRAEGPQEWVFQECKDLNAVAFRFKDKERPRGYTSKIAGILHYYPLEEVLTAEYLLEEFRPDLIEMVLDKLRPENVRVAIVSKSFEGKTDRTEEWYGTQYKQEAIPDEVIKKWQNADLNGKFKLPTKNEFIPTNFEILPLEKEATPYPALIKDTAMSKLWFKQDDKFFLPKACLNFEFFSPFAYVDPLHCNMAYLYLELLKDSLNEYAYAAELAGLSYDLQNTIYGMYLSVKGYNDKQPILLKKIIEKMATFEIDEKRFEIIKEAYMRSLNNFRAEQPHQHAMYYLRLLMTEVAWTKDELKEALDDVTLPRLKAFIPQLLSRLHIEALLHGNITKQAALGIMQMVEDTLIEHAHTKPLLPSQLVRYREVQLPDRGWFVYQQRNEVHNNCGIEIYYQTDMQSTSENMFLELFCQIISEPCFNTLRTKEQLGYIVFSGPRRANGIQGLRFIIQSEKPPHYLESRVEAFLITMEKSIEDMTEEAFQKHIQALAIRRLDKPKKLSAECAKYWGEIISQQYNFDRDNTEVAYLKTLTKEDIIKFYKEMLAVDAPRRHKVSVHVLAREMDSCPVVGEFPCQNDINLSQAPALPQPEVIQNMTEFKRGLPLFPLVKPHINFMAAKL
RTF Ca sens act = increases calcium sensitivity of human cardiac regulated thin filaments | P19429+P45379 | IANBD-labeled TnC RTF fluorescence at EC20 calcium; 0% EC20 calcium, 100% full calcium | activation, % at 7.2 µM | 0.24% of 340,000 active;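 active means activation above the mean over all tested compounds plus 3 SD, cut at about 30% in these data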;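 further: rise in fluorescence read as greater calcium sensitivity of cardiac thin filaments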
IDE cell inh = cellular human IDE inhibition | inhibition, % at 5.59 µM | 0.41% of 320,000 active | P14735 | AID 434962 | HEK cells, FAbetaB cleavage, fluorescence polarization;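 active means percent inhibition above the average of all tested compounds plus 3 SD, set per screening campaign, cut at about 16% in these data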;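 further: IDE supplied by intact live HEK cells; FP after avidin binding of uncleaved biotin substrate so inhibition keeps polarization high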
CRFBP-R2 block = blocks CRF-induced signaling of the CRF-BP/CRF-R2 complex. HEK293 CRF-R2/CRF-BP, CRF-induced calcium fluorescence. inhibition, % at 11.8 µM. 0.59% of 350,000 active;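 active means inhibition of the ligand-induced calcium signal above about 50% at the single tested concentration, limit read from the data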
Numbers stand for hits.

`O=C(NCCCn1ccnc1)/C(=C\c1ccccc1Cl)NC(=O)c1ccccc1` gave Cardiac RTF inh inactive, CRFR2-BP ag inactive, IDE act inactive, RTF Ca sens act inactive, IDE cell inh inactive and CRFBP-R2 block inactive.
`CC1CCN(C(=O)c2cc(Cl)ccc2NC(=O)c2ccco2)CC1` gave Cardiac RTF inh inactive, CRFR2-BP ag inactive, IDE act inactive, RTF Ca sens act inactive, IDE cell inh inactive and CRFBP-R2 block inactive.
Cc1c(Cl)cn2c(=O)cc(CN(C)Cc3nc4ccccc4c(=O)[nH]3)nc2c1Cl was read as IDE cell inh inactive.
For COc1ccc(NC(=O)CSc2n[nH]c(=O)n2C2CC2)cc1OC the results were Cardiac RTF inh inactive, CRFR2-BP ag inactive, IDE act inactive, RTF Ca sens act inactive, IDE cell inh inactive and CRFBP-R2 block inactive.
`Cc1c(C(=O)N2CCN(CCc3ccccn3)CC2)oc2ccc(Cl)cc12` gave Cardiac RTF inh inactive, CRFR2-BP ag inactive, IDE act inactive, RTF Ca sens act inactive, IDE cell inh inactive and CRFBP-R2 block inactive.
`O=C(NC1CCOCC1)C1CCC(=O)N(Cc2ccc(Cl)cc2)C1` (centres undefined) gave Cardiac RTF inh inactive, CRFR2-BP ag inactive, IDE act inactive, RTF Ca sens act inactive, IDE cell inh inactive and CRFBP-R2 block inactive.
Screening CCN(CC)c1ccc(/C=N/N=C(N)N)c(O)c1 returned Cardiac RTF inh inactive, CRFR2-BP ag inactive, IDE act 17.5, RTF Ca sens act inactive, IDE cell inh inactive and CRFBP-R2 block inactive.
CC(C)CC(C(=O)Nn1cnnc1)N1C(=O)c2ccccc2C1=O (centres undefined) was read as Cardiac RTF inh inactive, CRFR2-BP ag inactive, IDE act inactive, RTF Ca sens act inactive, IDE cell inh inactive and CRFBP-R2 block 58.9.
Screening COC(=O)N/N=C(\C)c1cccs1 returned Cardiac RTF inh inactive, CRFR2-BP ag inactive, IDE act inactive, RTF Ca sens act inactive, IDE cell inh inactive and CRFBP-R2 block 112.4.
For Cc1c(NC(=O)c2ccc([N+](=O)[O-])o2)cccc1-c1nc2ncccc2o1 the results were Cardiac RTF inh inactive, CRFR2-BP ag inactive, IDE act inactive, RTF Ca sens act inactive, IDE cell inh inactive and CRFBP-R2 block inactive.
`Cc1cc(C)c(NC(=O)c2ccc(CNS(=O)(=O)c3cc(C(F)(F)F)ccc3Cl)cc2)c(C)c1` gave Cardiac RTF inh inactive, CRFR2-BP ag inactive, IDE act inactive, RTF Ca sens act inactive, IDE cell inh inactive and CRFBP-R2 block 58.7.
For O=[N+]([O-])c1ccc(NC(=S)NCCc2ccc(F)cc2)cc1 the results were Cardiac RTF inh inactive, CRFR2-BP ag inactive, IDE act inactive, RTF Ca sens act inactive, IDE cell inh inactive and CRFBP-R2 block 54.
For COc1ccccc1C(=O)NCC(=O)NCCC(c1ccccc1)c1ccccc1 the results were Cardiac RTF inh inactive, CRFR2-BP ag inactive, IDE act inactive, RTF Ca sens act inactive, IDE cell inh inactive and CRFBP-R2 block inactive.
O=C(NCCOc1ccccc1F)c1ccccc1SCc1ccc(F)cc1 was read as Cardiac RTF inh inactive, CRFR2-BP ag inactive, IDE act inactive, RTF Ca sens act inactive, IDE cell inh inactive and CRFBP-R2 block 64.
Screening O=C(Nc1cnc2ccccn2c1=O)c1ccc(Cl)cc1Cl returned Cardiac RTF inh inactive, CRFR2-BP ag inactive, IDE act inactive, RTF Ca sens act inactive, IDE cell inh inactive and CRFBP-R2 block inactive.
For S=c1[nH]nc(-c2cc(-c3ccccc3)n[nH]2)n1/N=C/C=C/c1ccco1 the results were CRFR2-BP ag inactive, IDE cell inh inactive and CRFBP-R2 block inactive.
CC(CC(=O)N1CCN(S(=O)(=O)c2ccc([N+](=O)[O-])cc2)CC1)c1ccccc1 (centres undefined) was read as Cardiac RTF inh inactive, CRFR2-BP ag inactive, IDE act inactive, RTF Ca sens act inactive, IDE cell inh inactive and CRFBP-R2 block inactive.
Screening COc1ccc2c(CC#N)c[nH]c2c1 returned Cardiac RTF inh inactive, CRFR2-BP ag 78.4, IDE act inactive, RTF Ca sens act inactive, IDE cell inh inactive and CRFBP-R2 block inactive.
For CC(C)N1CCc2c(sc(NC(=O)c3ccc(S(=O)(=O)N4CCOCC4)cc3)c2C#N)C1 the results were Cardiac RTF inh inactive, CRFR2-BP ag 131, IDE act inactive, RTF Ca sens act inactive, IDE cell inh inactive and CRFBP-R2 block inactive.
Screening Cc1cc(OCC(=O)NNC(=S)NCC2CCCO2)cc(C)c1Cl (centres undefined) returned Cardiac RTF inh inactive, CRFR2-BP ag inactive, IDE act inactive, RTF Ca sens act inactive, IDE cell inh inactive and CRFBP-R2 block inactive.
`O=C1S/C(=C/c2ccccc2)C(=O)N1CC(O)Cn1c2ccccc2c2ccccc21` (centres undefined) gave Cardiac RTF inh inactive, CRFR2-BP ag inactive, IDE act inactive, RTF Ca sens act inactive, IDE cell inh inactive and CRFBP-R2 block inactive.
`COc1ccc2c(ccc[n+]2[O-])c1` gave Cardiac RTF inh inactive, CRFR2-BP ag inactive, IDE act inactive, RTF Ca sens act inactive and CRFBP-R2 block inactive.
Screening CC1=NN(c2ccccc2)C(=O)/C1=C\C=C1/N(C)c2ccccc2C1(C)C returned Cardiac RTF inh inactive, CRFR2-BP ag 52.1, IDE act inactive, RTF Ca sens act inactive, IDE cell inh inactive and CRFBP-R2 block inactive.
`NC(=O)COc1ncn(-c2ccccc2)n1` gave Cardiac RTF inh inactive, CRFR2-BP ag inactive, IDE act inactive, RTF Ca sens act inactive, IDE cell inh inactive and CRFBP-R2 block 57.2.
Screening COc1ccc(-n2c(O)c(/C=C3\C=Nc4ccccc43)c(=O)[nH]c2=O)cc1 returned Cardiac RTF inh inactive, CRFR2-BP ag 76, IDE act inactive, RTF Ca sens act inactive and CRFBP-R2 block inactive.
`O=C(CSc1ncn[nH]1)N/N=C/c1ccc(C(F)(F)F)cc1` gave Cardiac RTF inh inactive, CRFR2-BP ag inactive, IDE act inactive, RTF Ca sens act inactive, IDE cell inh inactive and CRFBP-R2 block inactive.
Screening CCn1cc(C(=O)OCC(=O)c2cc(C)n(-c3ccc(OC(F)F)cc3)c2C)c(=O)c2ccc(C)nc21 returned Cardiac RTF inh inactive, CRFR2-BP ag inactive, IDE act inactive, RTF Ca sens act inactive, IDE cell inh inactive and CRFBP-R2 block 60.0.
For COc1ccc(C(C)(C)NC(=O)C2CCC(=O)N(C3CC3)C2)cc1OC (centres undefined) the results were Cardiac RTF inh inactive, CRFR2-BP ag inactive, IDE act inactive, RTF Ca sens act inactive, IDE cell inh inactive and CRFBP-R2 block inactive.
For O=c1c2[nH]c3ccccc3c2ncn1Cc1ccco1 the results were Cardiac RTF inh inactive, CRFR2-BP ag inactive, IDE act inactive, RTF Ca sens act inactive, IDE cell inh inactive and CRFBP-R2 block inactive.
Screening COc1ccc(N2C(=O)CSC2c2ccc([N+](=O)[O-])cc2)cc1 (centres undefined) returned Cardiac RTF inh inactive, CRFR2-BP ag inactive, IDE act inactive, RTF Ca sens act inactive, IDE cell inh inactive and CRFBP-R2 block 83.3.
`CC(OC(=O)/C(C#N)=C/c1ccc(N(C)C)cc1)C(=O)NCc1ccco1` (centres undefined) gave Cardiac RTF inh inactive, IDE act inactive, RTF Ca sens act inactive and IDE cell inh inactive.
